# PubChem BioAssay (EPA / NIEHS)
# Several values for one entry are separate records, joined by “and”; a condition that tells them apart may be missing. Identical values can stand only once. Inconclusive results are not listed. Activity calls are given as the source filed them. The calls were made as follows, unless noted: active = hit-call score of the fitted dose curve at least 0.9, where 1 is the maximum; inconclusive = response in the unintended direction; inactive = score below 0.9.
# Assays:
# [1] = biological target: human Peroxisome Proliferator-activated Receptor alpha (PPARa), PPARA (gene 5465) (UniProt Q07869); test: ATG_PPARa_TRANS: Attagene TRANS-FACTORIAL HepG2 Assay for human Peroxisome Proliferator-activated Receptor alpha (PPARa) (AID 2283001);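 as to AC50: potency for gain of reporter signal over DMSO so agonist or activator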
# How it was run: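 Reporter transcripts from GAL4-UAS units in transfected HepG2 were quantified 24 h after dosing. Detection used reverse transcription, PCR, fluorescent primer extension and capillary electrophoresis, with DMSO as baseline.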
# [2] = biological target: human Peroxisome Proliferator-activated Receptor delta (PPARd), PPARD (gene 5467) (UniProt Q03181); test: ATG_PPARd_TRANS: Attagene TRANS-FACTORIAL HepG2 Assay for human Peroxisome Proliferator-activated Receptor delta (PPARd) (AID 2283002)
# How it was run: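 Transient HepG2 transfection (multiple GAL4-UAS RTUs, chimeric receptor-Gal4); 24 h dosing; total RNA → oligo(dT) RT → PCR → 6-FAM primer extension → HpaI cut → CE. Positive direction vs DMSO.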
# [3] = read-out: Intercellular Adhesion Molecule 1 (ICAM1), ICAM1 (gene 3383); test: BSK_3C_ICAM1: BioMAP Diversity Plus: 3C Assay for Intercellular Adhesion Molecule 1 (ICAM1) Biomarker Activity (AID 2283003; active = hit-call score of the fitted dose curve at least 0.9, where 1 is the maximum; inactive = score below 0.9); details: primary human endothelial cells (HUVEC); actives raise or lower the signal
# How it was run: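 Human vascular endothelial primary cells, 3C conditions, 24 h treatment. ICAM-1 by ELISA.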
# [4] = biological target: Retinoic acid receptor alpha (Homo sapiens) (UniProt P10276); test: ATG_RARa_TRANS: Attagene TRANS-FACTORIAL HepG2 Assay for human Retinoic Acid Receptor alpha (RARa) (AID 2283005)
# How it was run: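 Reporter transcripts, measured by RT-PCR with fluorescent labeling and capillary electrophoresis after 24 h dosing, reflect activity of an exogenous human RARa–GAL4 fusion in transiently transfected HepG2. Fitted for increase relative to DMSO.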
# [5] = BSK_3C_Proliferation: Cell Proliferation Assessment in the BioMAP Diversity Plus: 3C Assay (AID 2283006; active = hit-call score of the fitted dose curve at least 0.9, where 1 is the maximum; inactive = score below 0.9;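 as to AC50: potency may reflect either rise or fall in cell number versus DMSO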); details: primary human endothelial cells (HUVEC)
# How it was run: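 Proliferation of human vascular endothelial primary cells after 48 h dosing, quantified as SRB-stained protein at 560 nm relative to DMSO.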
# [6] = biological target: Peroxisome proliferator-activated receptor gamma (Homo sapiens) (UniProt P37231); test: ATG_PPARg_TRANS: Attagene TRANS-FACTORIAL HepG2 Assay for human Peroxisome Proliferator-activated Receptor-gamma (PPARg) (AID 2283007)
# How it was run: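 Twenty-four hours after chemical dosing of transiently transfected HepG2 cells, isolated RNA was converted to cDNA, reporter sequences amplified and 6-FAM-labelled, then HpaI-digested and analysed by capillary electrophoresis. Signal increase against DMSO was fitted.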
# [7] = biological target: Nuclear receptor subfamily 1 group I member 2 (Homo sapiens) (UniProt O75469); test: ATG_PXR_TRANS: Attagene TRANS-FACTORIAL HepG2 Assay for human Pregnane X Receptor (PXR) (AID 2283008)
# How it was run: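 HepG2 cells transiently transfected with multiple reporter units, here a PXR-GAL4 chimera driving a GAL4-UAS reporter; 24 h compound exposure. Reporter mRNA measured by RT-PCR, FAM labelling and capillary electrophoresis; gain of signal fitted against DMSO baseline.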
# [8] = biological target: human Retinoic Acid Receptor beta (RARb), RARB (gene 5915) (UniProt P10826); test: ATG_RARb_TRANS: Attagene TRANS-FACTORIAL HepG2 Assay for human Retinoic Acid Receptor beta (AID 2283004)
# How it was run: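 Induction of reporter mRNA from a chimeric RARb-Gal4 construct was measured by RT-PCR, FAM labelling, HpaI digestion and capillary electrophoresis. Measurements followed 24 h compound treatment of transiently transfected human HepG2 liver cells, with DMSO as baseline.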
# [9] = biological target: human Retinoic Acid Receptor gamma (RARg), RARG (gene 5916) (UniProt P13631); test: ATG_RARg_TRANS: Attagene TRANS-FACTORIAL HepG2 Assay for human Retinoic Acid Receptor gamma (RARg) (AID 2283009)
# How it was run: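 HepG2, RARg-GAL4 TRANS system, 24 h exposure; reporter mRNA by RT-PCR + CE fluorescence; increase over DMSO.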
# [10] = biological target: human RAR-related Orphan Receptor beta (RORb), RORB (gene 6096) (UniProt Q92753); test: ATG_RORb_TRANS: Attagene TRANS-FACTORIAL HepG2 Assay for human RAR-related Orphan Receptor beta (RORb) (AID 2283010)
# How it was run: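 In this TRANS-format test, human HepG2 cells express chimeric NR-Gal4 fusion proteins driving GAL4-UAS reporters. After 24 h dosing, reporter transcripts are measured by fluorescent RT-PCR/capillary electrophoresis, with DMSO as negative control.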
# human Retinoic Acid Receptor beta (RARb), RARB (gene 5915), sequence (P10826 whole entry, looked up, the tested form may be a part): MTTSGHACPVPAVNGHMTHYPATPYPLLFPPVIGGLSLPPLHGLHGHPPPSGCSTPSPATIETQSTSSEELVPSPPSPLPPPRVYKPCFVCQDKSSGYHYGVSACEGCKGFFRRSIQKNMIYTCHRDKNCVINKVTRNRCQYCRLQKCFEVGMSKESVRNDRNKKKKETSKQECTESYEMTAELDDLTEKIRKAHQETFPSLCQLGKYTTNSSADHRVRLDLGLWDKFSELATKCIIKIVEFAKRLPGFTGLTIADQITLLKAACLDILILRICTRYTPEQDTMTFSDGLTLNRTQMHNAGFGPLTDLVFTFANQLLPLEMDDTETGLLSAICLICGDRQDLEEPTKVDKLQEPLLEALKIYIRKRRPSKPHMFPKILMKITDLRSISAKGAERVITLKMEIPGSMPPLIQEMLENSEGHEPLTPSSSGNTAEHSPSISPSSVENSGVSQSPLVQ
# human RAR-related Orphan Receptor beta (RORb), RORB (gene 6096), sequence (Q92753 whole entry, looked up, the tested form may be a part): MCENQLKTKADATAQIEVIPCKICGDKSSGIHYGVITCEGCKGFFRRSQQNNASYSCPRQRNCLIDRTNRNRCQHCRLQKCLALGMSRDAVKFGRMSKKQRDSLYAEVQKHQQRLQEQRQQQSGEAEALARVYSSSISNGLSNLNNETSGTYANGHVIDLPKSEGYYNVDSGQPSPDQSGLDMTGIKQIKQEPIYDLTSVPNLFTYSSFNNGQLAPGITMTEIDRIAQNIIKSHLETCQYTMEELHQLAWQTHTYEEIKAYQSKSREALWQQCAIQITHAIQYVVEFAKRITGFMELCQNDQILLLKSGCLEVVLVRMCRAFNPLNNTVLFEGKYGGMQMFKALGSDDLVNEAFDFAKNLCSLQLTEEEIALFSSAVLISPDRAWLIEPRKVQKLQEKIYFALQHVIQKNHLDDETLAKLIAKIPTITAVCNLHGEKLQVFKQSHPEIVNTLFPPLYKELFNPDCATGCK
# human Retinoic Acid Receptor gamma (RARg), RARG (gene 5916), sequence (P13631 whole entry, looked up, the tested form may be a part): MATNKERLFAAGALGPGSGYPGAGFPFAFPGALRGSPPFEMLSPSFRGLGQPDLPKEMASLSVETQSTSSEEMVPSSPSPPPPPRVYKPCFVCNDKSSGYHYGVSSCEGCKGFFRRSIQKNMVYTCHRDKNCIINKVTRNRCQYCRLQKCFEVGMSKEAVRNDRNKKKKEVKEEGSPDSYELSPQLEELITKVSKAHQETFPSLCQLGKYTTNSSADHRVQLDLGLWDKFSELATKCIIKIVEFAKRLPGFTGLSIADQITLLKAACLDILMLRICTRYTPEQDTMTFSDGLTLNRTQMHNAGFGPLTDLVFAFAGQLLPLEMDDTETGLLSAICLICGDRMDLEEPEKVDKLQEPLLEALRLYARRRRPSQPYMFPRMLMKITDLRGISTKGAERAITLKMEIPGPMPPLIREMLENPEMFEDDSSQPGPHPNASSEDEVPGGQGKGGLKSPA
# human Peroxisome Proliferator-activated Receptor delta (PPARd), PPARD (gene 5467), sequence (Q03181 whole entry, looked up, the tested form may be a part): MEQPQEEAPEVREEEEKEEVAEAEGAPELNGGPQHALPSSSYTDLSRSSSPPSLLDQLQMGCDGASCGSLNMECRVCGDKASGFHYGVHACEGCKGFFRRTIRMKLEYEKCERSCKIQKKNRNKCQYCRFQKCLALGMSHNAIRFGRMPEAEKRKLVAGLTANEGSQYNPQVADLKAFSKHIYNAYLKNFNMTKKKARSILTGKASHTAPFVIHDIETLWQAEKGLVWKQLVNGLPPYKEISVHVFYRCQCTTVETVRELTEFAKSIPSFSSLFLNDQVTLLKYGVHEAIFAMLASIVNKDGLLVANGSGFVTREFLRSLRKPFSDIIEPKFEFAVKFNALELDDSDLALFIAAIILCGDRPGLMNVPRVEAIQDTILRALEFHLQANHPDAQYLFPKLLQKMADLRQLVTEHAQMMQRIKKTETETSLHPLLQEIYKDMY
# human Peroxisome Proliferator-activated Receptor alpha (PPARa), PPARA (gene 5465), sequence (Q07869 whole entry, looked up, the tested form may be a part): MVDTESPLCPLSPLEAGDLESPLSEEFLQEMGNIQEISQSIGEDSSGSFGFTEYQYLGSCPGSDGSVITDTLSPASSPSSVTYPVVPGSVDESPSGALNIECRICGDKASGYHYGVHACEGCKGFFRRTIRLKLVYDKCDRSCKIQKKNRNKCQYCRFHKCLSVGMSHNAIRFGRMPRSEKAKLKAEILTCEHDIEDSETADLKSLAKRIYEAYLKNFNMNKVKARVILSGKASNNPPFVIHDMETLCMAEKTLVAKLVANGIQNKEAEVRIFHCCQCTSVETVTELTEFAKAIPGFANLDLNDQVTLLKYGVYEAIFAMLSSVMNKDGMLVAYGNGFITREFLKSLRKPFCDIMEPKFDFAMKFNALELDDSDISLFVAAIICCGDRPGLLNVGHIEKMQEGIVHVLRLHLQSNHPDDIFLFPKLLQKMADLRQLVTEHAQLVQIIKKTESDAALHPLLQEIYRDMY
# Peroxisome proliferator-activated receptor gamma (Homo sapiens), sequence (P37231 whole entry, looked up): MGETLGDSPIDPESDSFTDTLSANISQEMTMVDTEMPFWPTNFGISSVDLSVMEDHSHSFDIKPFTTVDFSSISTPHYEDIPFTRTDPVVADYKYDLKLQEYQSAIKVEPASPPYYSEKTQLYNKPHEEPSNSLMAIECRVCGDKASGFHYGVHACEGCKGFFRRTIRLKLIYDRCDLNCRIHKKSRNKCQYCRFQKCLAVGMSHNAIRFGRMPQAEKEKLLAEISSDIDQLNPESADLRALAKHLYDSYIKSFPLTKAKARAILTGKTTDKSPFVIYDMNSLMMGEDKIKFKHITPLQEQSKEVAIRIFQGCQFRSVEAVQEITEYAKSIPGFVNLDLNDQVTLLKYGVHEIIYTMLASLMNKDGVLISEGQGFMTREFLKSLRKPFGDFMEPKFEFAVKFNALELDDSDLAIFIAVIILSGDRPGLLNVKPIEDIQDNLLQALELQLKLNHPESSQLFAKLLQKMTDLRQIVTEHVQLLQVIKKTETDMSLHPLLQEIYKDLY
# Retinoic acid receptor alpha (Homo sapiens), sequence (P10276 whole entry, looked up, the tested form may be a part): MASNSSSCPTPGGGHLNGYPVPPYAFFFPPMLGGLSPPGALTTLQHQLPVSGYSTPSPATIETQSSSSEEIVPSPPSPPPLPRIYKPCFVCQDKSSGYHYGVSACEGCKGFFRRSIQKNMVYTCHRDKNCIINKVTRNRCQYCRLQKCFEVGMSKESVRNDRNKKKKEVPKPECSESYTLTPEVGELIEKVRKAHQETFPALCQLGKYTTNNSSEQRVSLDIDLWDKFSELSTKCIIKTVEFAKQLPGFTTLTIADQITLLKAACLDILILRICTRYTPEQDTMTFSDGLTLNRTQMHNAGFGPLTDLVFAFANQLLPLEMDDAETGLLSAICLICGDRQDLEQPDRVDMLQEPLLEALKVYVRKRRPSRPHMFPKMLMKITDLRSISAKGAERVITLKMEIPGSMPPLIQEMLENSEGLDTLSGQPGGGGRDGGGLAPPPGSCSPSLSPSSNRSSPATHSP
# Nuclear receptor subfamily 1 group I member 2 (Homo sapiens), sequence (O75469 whole entry, looked up, the tested form may be a part): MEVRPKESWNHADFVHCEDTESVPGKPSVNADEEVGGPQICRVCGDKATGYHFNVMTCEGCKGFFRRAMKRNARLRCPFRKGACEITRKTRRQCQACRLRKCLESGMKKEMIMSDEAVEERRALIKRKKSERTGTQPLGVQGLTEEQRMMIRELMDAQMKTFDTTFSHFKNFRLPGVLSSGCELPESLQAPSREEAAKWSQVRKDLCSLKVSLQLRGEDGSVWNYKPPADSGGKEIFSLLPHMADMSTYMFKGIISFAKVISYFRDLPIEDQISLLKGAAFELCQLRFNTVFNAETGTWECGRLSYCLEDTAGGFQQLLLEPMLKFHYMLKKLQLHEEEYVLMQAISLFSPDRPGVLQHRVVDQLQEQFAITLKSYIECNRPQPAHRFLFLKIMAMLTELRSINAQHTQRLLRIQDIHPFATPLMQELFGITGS
smiles,measurement,setting,value
S=P(N1CC1)(N1CC1)N1CC1,outcome,[1],inactive
same,outcome,[2],inactive
same,outcome,[3],inactive
same,outcome,[4],inactive
same,AC50,[5],13.1 µM (active)
same,outcome,[6],inactive
same,outcome,[7],inactive
O=C(Cl)C(F)(F)C(F)(F)C(F)(F)C(=O)Cl,outcome,[1],inactive
same,outcome,[2],inactive
same,outcome,[3],inactive
same,outcome,[8],inactive
same,outcome,[4],inactive
same,outcome,[5],inactive
same,outcome,[6],inactive
same,outcome,[7],inactive
same,outcome,[9],inactive
same,outcome,[10],inactive
CC(C)c1nnc2ccc(-c3ocnc3-c3cc(F)ccc3F)cn12,outcome,[1],inactive
same,outcome,[2],inactive
same,outcome,[3],inactive
same,outcome,[8],inactive
same,outcome,[4],inactive
same,outcome,[5],inactive
same,outcome,[6],inactive
same,outcome,[7],inactive
same,outcome,[9],inactive
CCn1nc(C)c2c1C(=O)NCC(c1ccc(O)cc1)=N2,outcome,[1],inactive
same,outcome,[2],inactive
same,outcome,[3],inactive
same,AC50,[5],20 µM (active)
same,AC50,[6],8.02 µM (active)
same,outcome,[7],inactive
Cc1cccc(O)c1C,outcome,[1],inactive
same,outcome,[2],inactive
same,outcome,[3],inactive
same,outcome,[8],inactive
same,outcome,[4],inactive
same,outcome,[5],inactive
same,outcome,[6],inactive
same,outcome,[7],inactive
same,outcome,[9],inactive
CCCCCCCC1CCC(=O)O1 (stereo unspecified),outcome,[1],inactive
same,outcome,[2],inactive
same,outcome,[3],inactive
same,outcome,[4],inactive
same,outcome,[5],inactive
same,outcome,[6],inactive
same,outcome,[7],inactive
same,outcome,[9],inactive
O=C(O)c1ccc2c(c1)nc(C(=O)NC1CCN(C3CC3)CC1)n2Cc1cc(-c2ccc(Cl)s2)on1,outcome,[1],inactive
same,outcome,[2],inactive
same,outcome,[3],inactive
same,outcome,[5],inactive
same,AC50,[6],1.03 µM (active)
same,outcome,[10],inactive
NNC(=O)c1ccncc1,outcome,[1],inactive
same,outcome,[2],inactive
same,outcome,[3],inactive
same,outcome,[5],inactive
same,outcome,[6],inactive
same,outcome,[7],inactive
same,outcome,[10],inactive
c1ccc2cc3ccccc3cc2c1,outcome,[1],inactive
same,outcome,[2],inactive
same,outcome,[3],inactive
same,outcome,[8],inactive
same,outcome,[5],inactive
same,outcome,[7],inactive
same,outcome,[9],inactive
O=S(=O)(O)c1ccc(N=Nc2c(O)ccc3cc(S(=O)(=O)O)ccc23)cc1,outcome,[1],inactive
same,outcome,[2],inactive
same,outcome,[3],inactive
same,outcome,[4],inactive
same,outcome,[5],inactive
same,outcome,[7],inactive
same,outcome,[10],inactive
CCN(CC)C(=S)SSC(=S)N(CC)CC,outcome,[1],inactive
same,outcome,[2],inactive
same,AC50,[3],34.9 µM (active)
same,outcome,[6],inactive
same,AC50,[7],49.6 µM (active)
same,outcome,[10],inactive
FC(F)=C(F)C(F)(F)C(F)(F)C(F)(F)C(F)(F)C(F)(F)C(F)(F)F,outcome,[1],inactive
same,outcome,[2],inactive
same,outcome,[3],inactive
same,outcome,[8],inactive
same,outcome,[4],inactive
same,outcome,[5],inactive
same,outcome,[6],inactive
same,outcome,[7],inactive
same,outcome,[9],inactive
O=S1(=O)CCCO1,outcome,[1],inactive
same,outcome,[2],inactive
same,outcome,[3],inactive
same,outcome,[5],inactive
same,outcome,[10],inactive
O=C(O)CO,outcome,[1],inactive
same,outcome,[2],inactive
same,outcome,[8],inactive
same,outcome,[4],inactive
same,outcome,[6],inactive
same,outcome,[7],inactive
CCCCN1C(=O)[C@@H]([C@H](O)C2CCCCC2)NC(=O)C12CCN(Cc1ccc(Oc3ccc(C(=O)O)cc3)cc1)CC2,outcome,[1],inactive
same,outcome,[2],inactive
same,outcome,[3],inactive
same,AC50,[5],28.2 µM (active)
same,outcome,[6],inactive
same,outcome,[7],inactive
C=CCc1cc(S(=O)(=O)c2ccc(O)c(CC=C)c2)ccc1O,outcome,[1],inactive
same,outcome,[2],inactive
same,AC50,[3],29.3 µM (active)
same,AC50,[5],25.8 µM (active)
same,AC50,[6],9.21 µM (active)
same,AC50,[7],3.16 µM (active)
C[C@@H](Oc1ccc(CNC(=O)c2cccnc2Oc2ccc3c(c2)OCO3)c(F)c1)C(=O)O,outcome,[1],inactive
same,outcome,[2],inactive
same,outcome,[3],inactive
same,outcome,[5],inactive
same,AC50,[6],24.3 µM (active)
same,outcome,[7],inactive
same,outcome,[10],inactive
C[Si](C)(C)C(F)(F)C(F)(F)C(F)(F)F,outcome,[1],inactive
same,outcome,[2],inactive
same,outcome,[3],inactive
same,outcome,[8],inactive
same,outcome,[4],inactive
same,outcome,[5],inactive
same,outcome,[6],inactive
same,outcome,[7],inactive
same,outcome,[9],inactive
same,outcome,[10],inactive
O=C(N[C@H](CO)[C@H](O)c1ccc([N+](=O)[O-])cc1)C(Cl)Cl,outcome,[1],inactive
same,outcome,[2],inactive
same,outcome,[6],inactive
same,outcome,[7],inactive
O=S(=O)(O)CCC(F)(F)C(F)(F)C(F)(F)C(F)(F)C(F)(F)C(F)(F)F,outcome,[1],inactive
same,outcome,[2],inactive
same,outcome,[3],inactive
same,outcome,[8],inactive
same,outcome,[4],inactive
same,outcome,[5],inactive
same,outcome,[6],inactive
same,outcome,[7],inactive
same,outcome,[9],inactive
same,outcome,[10],inactive
Cc1ncc([C@@H](CCCCCCc2ccc3c(n2)NCCC3)CC(=O)O)cn1,AC50,[1],19.8 µM (active)
same,outcome,[2],inactive
same,outcome,[3],inactive
same,AC50,[5],2.14 µM (active)
same,AC50,[6],100 µM (active)
same,outcome,[7],inactive
OCc1c[nH]c2ccccc12,outcome,[1],inactive
same,outcome,[2],inactive
same,outcome,[3],inactive
same,outcome,[4],inactive
same,AC50,[5],9.76 µM (active)
same,AC50,[6],7.94 µM (active) [middle of 5 runs]
same,AC50,[7],1.89 µM (active) [middle of 5 runs]
same,outcome,[9],inactive
same,outcome,[10],inactive
OCC(CO)(CO)CO,outcome,[1],inactive
same,outcome,[2],inactive
same,outcome,[3],inactive
same,outcome,[5],inactive
same,outcome,[6],inactive
same,outcome,[7],inactive
Cn1cc[nH]c1=S,outcome,[1],inactive
same,outcome,[2],inactive
same,outcome,[3],inactive
same,outcome,[8],inactive
same,outcome,[5],inactive
FC(F)(F)C(F)(F)C(F)(F)C(F)(F)C(F)(F)C(F)(F)I,outcome,[1],inactive
same,outcome,[2],inactive
same,outcome,[3],inactive
same,outcome,[5],inactive
same,AC50,[6],88 µM (active) and 106 µM (active)
same,outcome,[7],inactive
same,outcome,[10],inactive
Cc1nccn1-c1ccc(Sc2cccc(C3(C(N)=O)CCOCC3)c2)cc1,outcome,[1],inactive
same,outcome,[2],inactive
same,outcome,[3],inactive
same,outcome,[8],inactive
same,outcome,[4],inactive
same,AC50,[5],11.1 µM (active)
same,AC50,[6],1.85 µM (active)
same,outcome,[7],inactive
same,outcome,[9],inactive
same,outcome,[10],inactive
NCC(F)(F)C(F)(F)C(F)(F)C(F)(F)F,outcome,[1],inactive
same,outcome,[2],inactive
same,outcome,[3],inactive
same,outcome,[5],inactive
same,outcome,[6],inactive
same,outcome,[7],inactive
same,outcome,[10],inactive
OCCC(F)(F)C(F)(F)C(F)(F)C(F)(F)F,outcome,[1],inactive
same,outcome,[2],inactive
same,outcome,[3],inactive
same,outcome,[8],inactive
same,outcome,[4],inactive
same,outcome,[5],inactive
same,outcome,[6],inactive
same,outcome,[7],inactive
same,outcome,[9],inactive
same,outcome,[10],inactive
CCCC(CCC)C(=O)O,outcome,[1],inactive
same,outcome,[3],inactive
same,outcome,[5],inactive
same,outcome,[7],inactive
same,outcome,[10],inactive
OC(CCl)CCl,outcome,[1],inactive
same,outcome,[3],inactive
same,outcome,[5],inactive
CNC(C)=O,outcome,[2],inactive
same,outcome,[3],inactive
same,outcome,[5],inactive
CCCCCCCCCCCCCCO,outcome,[1],inactive
same,AC50,[3],35.5 µM (active)
same,outcome,[6],inactive
same,outcome,[7],inactive
CCCCCCCCCC,outcome,[1],inactive
same,outcome,[3],inactive
same,AC50,[5],0.781 µM (active)
O=C(O)c1cccc(C[C@@H]2COc3ccc(OCc4nc5cc(F)ccc5s4)cc3[C@@H]2O)c1,outcome,[1],inactive
same,outcome,[3],inactive
same,outcome,[5],inactive
same,outcome,[7],inactive
CCCCC(CC)C(=O)OCCOCCOCCOC(=O)C(CC)CCCC (stereo unspecified),outcome,[2],inactive
same,outcome,[3],inactive
same,outcome,[4],inactive
same,outcome,[5],inactive
same,outcome,[6],inactive
same,AC50,[7],27.5 µM (active)
